Compounds without any hit were thinned out: in the full panel of roughly 83,000, 20% have a hit.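 A percent growth of 40 corresponds to 60% growth inhibition; 0 means no net growth; -100 means all cells died. Active threshold: below 10.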 A number with no mark means an inactive call. Activity calls are given as the source filed them.
Key:
Test in all cases: NCI-60 one-dose screen, 48 h (100 = growth as untreated, 0 = no growth, -100 = all killed)
Details in all cases: 10 µM unless noted
[1] = system: RPMI-8226 leukemia
[2] = system: OVCAR-8 ovarian
[3] = system: OVCAR-5 ovarian
[4] = system: SK-OV-3 ovarian
[5] = system: IGROV1 ovarian
[6] = system: OVCAR-3 ovarian
[7] = system: HS 578T breast
[8] = system: NCI/ADR-RES ovarian
[9] = system: T-47D breast
[10] = system: BT-549 breast
[11] = system: MDA-MB-435 melanoma
[12] = system: SW-620 colon
[13] = system: MCF7 breast
[14] = system: HCT-116 colon
[15] = system: HCC-2998 colon
[16] = system: KM12 colon
[17] = system: OVCAR-4 ovarian

Row | SMILES | growth [1] | growth [2] | growth [3] | growth [4] [%] | growth [5] | growth [6] | growth [7] | growth [8] | growth [9] | growth [10] | growth [11] | growth [12] | growth [13] | growth [14] | growth [15] | growth [16] | growth [17]
1 | N#C/C(=C\c1ccc2c(c1)OCO2)n1nnc2cc(F)c(F)cc21 | 64.5% | 60.7% | 96.8% | 83.6 | 71.8% | 31.8% | 84.7% | 27.4% | 20.6% | 60% | 3.37% (active) | 44.3% | 44.4% | 47% | 105% | 47.4% | –
2 | C[C@@H]1N=C(c2ccc3ccccc3n2)Nc2nc3ccccn3c2C1=O | 93.8% | 101% | 106% | – | 66.3% | 109% | – | 93.6% | 90.2% | 88.8% | 104% | 99% | 76.7% | 95.5% | 101% | 95.3% | 89.5%
3 | COc1ccc2c(c1)O/C(=C\c1cccc(OCC(=O)Nc3nc4ccccc4s3)c1)C2=O | 53.4% | 5.46% (active) | 95.7% | 99.1 | – | 88.6% | 93.8% | -60.1% (active) | 62.1% | -51.7% (active) | 96.5% | 79% | 73.7% | 76.5% | – | 88.2% | 81.7%
4 | COc1cccc(-c2nc3sccn3c2/C=C/C(=O)c2ccc(C(F)(F)F)cc2)c1 | 46.5% | 81.1% | 92.5% | 77.3 | 92.8% | 78.9% | 80% | 89.8% | 64.1% | 87.3% | 73.3% | 66.3% | 65% | 48.4% | 102% | 73.1% | –
5 | O=c1c2c3c(sc2n2c(-c4cn(-c5ccccc5)nc4-c4ccc(Cl)cc4)nnc2n1Cc1ccccc1)CCCC3 | 94.1% | 97.1% | 103% | 109 | – | 103% | 96.9% | 101% | 81.8% | 103% | 103% | 110% | 75.4% | – | 99.1% | 103% | 95.5%
6 | Cc1c(C(=O)OC(=NC2CCCCC2)NC2CCCCC2)sc2c1c(=O)nc1c(C#N)n[nH]n12 | 137% | 104% | 75.8% | 106 | 84.6% | 105% | 104% | 106% | 109% | 121% | 117% | 107% | 103% | 104% | 100% | 110% | –
7 | CC(C)=C[C@@H]1c2c(c3ccccc3n(C)c2=O)O[C@H]2c3c(c4ccccc4n(C)c3=O)OC(C)(C)[C@@H]12 | -36.8% (active) | 90.4% | 98.7% | 118 | – | 91.9% | – | 75.4% | 57.7% | 54.7% | 83.9% | 89.9% | 69.8% | 81.6% | 82.7% | 89.1% | 64.9%
8 | COc1cc(Cn2ncc3ccc(NC(=O)c4cc5ccccc5oc4=N)cc32)cc(OC)c1OC | 51.7% | 86.8% | 58.3% | 79.4 | 46% | 38.8% | 90% | 50% | 39.6% | – | -16.1% (active) | 43.5% | 25% | 26.6% | 85% | 32.5% | –
9 | O=c1[nH]c2ccccc2n1C1CCN(CCOc2ccccc2)CC1 | 41.5% | 79% | 104% | 91.8 | – | 65.4% | 54.6% | 94.1% | – | 90.3% | 97.7% | 103% | 81.3% | 84.7% | 98.5% | 96.9% | 66.7%
10 | COc1ccc2c(c1)O/C(=C\c1cccc(OCC(=O)Nc3nc(C)c(C)s3)c1)C2=O | -59.8% (active) | 15.1% | 12.7% | 101 | – | -33.1% (active) | 42.9% | -10.7% (active) | 75.7% | -81.9% (active) | – | -39% (active) | 93.8% | – | – | 1.92% (active) | 67.8%
11 | O=C(Nc1cccc2c(O)c(N=Nc3ccc(S(=O)(=O)Nc4nccs4)cc3)cc(N=Nc3ccc(S(=O)(=O)Nc4nccs4)cc3)c12)C(Cl)Cl | -10.9% (active) | 59.1% | 112% | 107 | – | 35.9% | 56.4% | 101% | – | 87.3% | 106% | 42% | 57.8% | 71.8% | 107% | 59% | 90.3%
12 | Cc1ccc(Cl)cc1NC(=O)c1cc2ccccc2cc1O | -58.2% (active) | 7.85% (active) | -5.91% (active) | – | -5.94% (active) | -25.9% (active) | -21% (active) | -27.9% (active) | -12.1% (active) | -15.6% (active) | -7.31% (active) | -1.12% (active) | -21.5% (active) | -10.7% (active) | – | -29.4% (active) | 3.71% (active)
13 | O=[N+]([O-])c1ccc(Sc2cccc[n+]2[O-])c2nonc12 | -12.2% (active) | 82.5% | 120% | 108 | 6.59% (active) | -8.18% (active) | 24.8% | 84.8% | 54.9% | 109% | 97.9% | 23.5% | 25.5% | 2.05% (active) | 98.4% | 68.6% | –
14 | CCCc1cc2c(=O)c(C(=O)OC)c[nH]c2cc1N(CC)CC | 82.5% | 102% | 88.8% | 100 | – | 95.3% | 123% | 99% | 94.4% | 93.5% | – | 114% | 80.2% | 96.3% | 104% | 105% | 101%
15 | Cn1ccc2c(c1=O)C(=O)c1nccc3c1c-2nc1ccccc13 | -29% (active) | -58.5% (active) | 69% | 92.3 | 44.6% | -96.3% (active) | 96.8% | 41% | 84.9% | – | 76.4% | -76.3% (active) | -59.1% (active) | -94.3% (active) | -96.2% (active) | -88.1% (active) | –
16 | CC(=O)OC1CCC2(C)C(=CC3C4CCC(=O)C4(C)CCC32)C1 (stereo not given) | 89.3% | 97.3% | 100% | 105 | 105% | 109% | 119% | 104% | 105% | 95.9% | 116% | 104% | 97.6% | 100% | 102% | 107% | –
17 | O=C1c2cccc(NCCN=Cc3cc([N+](=O)[O-])ccc3O)c2C(=O)c2c(NCCN=Cc3cc([N+](=O)[O-])ccc3O)cccc21 | 7.36% (active) | 78.5% | 86.3% | – | 73.5% | 85.1% | 53.9% | 99.9% | 75.8% | 107% | 99.3% | 29.8% | 20.8% | 33.3% | – | 46.8% | 69.3%
18 | COc1ccc2c(c1)C(=O)/C(=C/c1ccc(OCC(=O)Nc3nccs3)cc1)O2 | -53.8% (active) | 19.1% | -31.5% (active) | 37.9 | – | -24.4% (active) | 56.2% | 56.9% | – | -84.2% (active) | 92.5% | -24% (active) | 59.8% | 15.6% | 113% | 21.3% | 48.3%
19 | COc1cc(/C=N/Nc2ncc(-c3cc4cc5c(cc4o3)OCO5)s2)cc(OC)c1OC | 6.26% (active) | 30% | 98.2% | – | 66.7% | 67.2% | 89.6% | 26.3% | 45.9% | 15.2% | 18.9% | 55.4% | 53.4% | 28.5% | 82.1% | 23.5% | 68.7%
20 | Cc1ccc(-n2nc3c(c(C#N)c2=O)CC(c2ccccc2Cl)C([N+](=O)[O-])=C3O)cc1 (stereo not given) | 83.2% | 102% | 108% | – | 90% | 103% | 94.7% | 98.2% | 73.4% | 103% | 102% | 109% | 94% | 63.8% | 113% | 106% | 90.4%

From PubChem BioAssay (NCI)
